In PubChem BioAssay AID1347165 (National Center for Advancing Translational Sciences (NCATS), 2019) one finds Potency data, which are given here for 54 molecules.

About 5,700 (2.6%) of roughly 220,000 compounds were called active. Entries that show only a call come without a potency. Not shown: some 18% with an inconclusive outcome. Calls follow the shape of the dose curve; as a rule, active = well fitted inhibition curve with a large enough effect; inconclusive = small, poorly fitted or top-dose-only effect; inactive = no such curve, though single readings can be large or run the other way. Many of the other results were omitted from the sample, so actives are more common in it than they were.
Potency is read from the fitted curve at half-maximal effect.

Sequence of Lysine-specific demethylase 5B (Homo sapiens) (Q9UGL1 whole entry, looked up): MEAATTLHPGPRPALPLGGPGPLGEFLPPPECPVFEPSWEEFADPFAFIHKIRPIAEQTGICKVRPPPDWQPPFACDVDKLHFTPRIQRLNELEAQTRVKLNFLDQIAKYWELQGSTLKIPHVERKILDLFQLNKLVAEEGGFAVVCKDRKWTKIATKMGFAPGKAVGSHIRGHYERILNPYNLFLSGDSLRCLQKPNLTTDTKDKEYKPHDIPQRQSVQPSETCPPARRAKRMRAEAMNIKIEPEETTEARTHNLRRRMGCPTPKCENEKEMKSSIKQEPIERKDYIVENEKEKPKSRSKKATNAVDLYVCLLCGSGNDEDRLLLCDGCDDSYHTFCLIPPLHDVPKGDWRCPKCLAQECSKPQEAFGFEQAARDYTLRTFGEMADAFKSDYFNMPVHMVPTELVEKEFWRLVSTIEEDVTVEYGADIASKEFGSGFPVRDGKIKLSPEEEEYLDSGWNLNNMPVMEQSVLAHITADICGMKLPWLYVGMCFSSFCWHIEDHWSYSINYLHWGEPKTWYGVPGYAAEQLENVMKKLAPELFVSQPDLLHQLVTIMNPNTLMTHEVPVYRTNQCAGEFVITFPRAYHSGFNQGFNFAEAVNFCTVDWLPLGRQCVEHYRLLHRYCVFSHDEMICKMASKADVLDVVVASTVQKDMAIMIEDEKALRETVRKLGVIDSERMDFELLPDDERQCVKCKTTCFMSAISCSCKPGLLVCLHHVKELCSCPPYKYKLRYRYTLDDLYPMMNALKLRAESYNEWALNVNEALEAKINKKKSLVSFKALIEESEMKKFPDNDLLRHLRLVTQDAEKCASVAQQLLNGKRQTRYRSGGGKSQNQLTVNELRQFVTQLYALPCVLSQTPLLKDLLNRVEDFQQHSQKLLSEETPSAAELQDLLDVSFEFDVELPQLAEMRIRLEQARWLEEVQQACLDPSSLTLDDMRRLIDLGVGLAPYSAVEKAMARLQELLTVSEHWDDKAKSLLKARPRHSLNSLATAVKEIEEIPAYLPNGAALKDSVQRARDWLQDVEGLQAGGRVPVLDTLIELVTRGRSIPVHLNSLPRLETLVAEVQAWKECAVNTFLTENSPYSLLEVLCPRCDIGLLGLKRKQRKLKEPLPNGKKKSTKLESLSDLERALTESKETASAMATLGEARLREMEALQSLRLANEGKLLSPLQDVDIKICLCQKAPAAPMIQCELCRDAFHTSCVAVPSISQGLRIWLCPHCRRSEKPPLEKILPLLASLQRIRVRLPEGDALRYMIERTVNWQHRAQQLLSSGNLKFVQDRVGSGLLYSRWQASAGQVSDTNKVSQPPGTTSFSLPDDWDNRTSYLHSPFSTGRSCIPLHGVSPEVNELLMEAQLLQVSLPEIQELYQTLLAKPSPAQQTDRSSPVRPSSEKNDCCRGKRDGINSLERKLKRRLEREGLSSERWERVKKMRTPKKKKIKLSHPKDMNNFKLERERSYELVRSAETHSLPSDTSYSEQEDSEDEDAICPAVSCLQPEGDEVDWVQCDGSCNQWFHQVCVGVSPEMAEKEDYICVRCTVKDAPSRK

This assay deals with Lysine-specific demethylase 5B (Homo sapiens) (UniProt Q9UGL1). Description: Primary screen for KDM5B Histone Demethylases FDH-coupled qHTS. Also: nearly all actives have a fitted effect of over 70% in size. Conditions: FDH-coupled NADH fluorescence (FDH is formaldehyde dehydrogenase); series mostly up to 57.7 µM. The source says:
Assay Submitter (PI): Qin Yan, Ph.D. (Yale University) and Xiaodong Cheng, Ph.D. (MD Anderson) This project was funded as part of the NCI NEXT Program and Chemical Biology Consortium (CBC) The histone demethylases, KDM5A and KDM5B catalyze the demethylation of lysine 4 on histone H3 (H3K4me3/2). They are overexpressed in a variety of cancers and have been implicated in cancer cell growth, metastasis, drug resistance, and tumor growth. KDM5A is amplified and overexpressed in breast and gastric cancer; and is translocated in leukemia. While KDM5B is highly expressed in human mammary tumors and breast cancer cell lines, but not in normal adult breast tissue. Moreover, knockdown of KDM5B leads to upregulation of tumor suppressor genes, including BRCA1. The goal of this project is to employ qHTS to identify selective small molecule inhibitors of KDM5A/B demethylase activity to better understand the role of KDM5 in cancer and to develop novel therapies. We employed an FDH-coupled assay previously reported by Sakurai et al. to monitor in vitro KDM5 demethylase activity. Compounds showing dose response inhibition are re-acquired, validated, and tested for non-specific interference with the formaldehyde dehydrogenase (FDH) counterscreen. True inhibitors are validated using an AlphaLisa secondary screen, which employs an H3K4(me2-1)-specific antibody to monitor demethylation of a biotin-tagged H3K4(me3) peptide substrate. Inhibitors are profiled against KDM4A and KDM6A AlphaLisa counterscreens to determine level of demethylase specificity; and against the TruHits counterscreen to eliminate non-specific inhibitory activity on the AlphaLISA detection method. Selective inhibitors identified from the primary and secondary screening are tested in cells using immunofluorescence to monitor global H3K4 tri-methylation as a measure of KDM5A/B inhibition. Early Translation Branch (ETB) National Center for Advancing Translational Sciences (NCATS), Rockville, MD National Institute of Health (NIH), Bethesda, Maryland [1] Sakurai, M et al. A miniaturized screen for inhibitors of Jumonji histone demethylases. Mol Biosyst. 2010 Feb;6(2):357-64. doi: 10.1039/b912993f. Epub 2009 Oct 8.
Materials: 1536-well Black, solid bottom, medium binding assay plate is purchased from Greiner Bio-one. The enzymes (KDM5B) and substrate (H3K4me3/2) are provided by the principal investigators. The buffer for this assay is composed of 50mM HEPES at pH 7.5 with 0.01% Tween-20. FDH coupled Demethylase qHTS protocol: Three microliter enzyme mix (buffer + 200nM KDM5BDeltaAP final concentration) is dispensed into the assay plate using the BioRAPTR Flying Reagent Dispenser (FRD; […]). Compound (at various final concentration) and control solution is pin transferred to the assay plate using the Kalypsys 1536-pin tool apparatus. The assay plate is incubated for 10 min at room temperature followed by addition of 1uL substrate mix (buffer + 100uM ascorbic acid, 50uM ferrous ammonium sulfate, 12.5uM H3K4Me3, 25uM a-ketoglutarate, 0.25 mM NAD+, 0.25 U/mL formaldehyde dehydrogenase using the FRD yielding a total reaction volume of 4 uL. Initial fluorescence (Read1) is detected using the PerkinElmer ViewLux plate reader equipped with 340 nm excitation and 450 nm emission filters. The final fluorescence (Read2) signal is obtained after 30 min of room temperature incubation. Delta RFU is calculated (Read2 - Read1) and is used to generated dose response curves.
For the molecule `CC(C)(C)c1ccc(C(=O)NN=C2CCCCC2)cc1`, the Potency entry is “inactive”. To `NC(=O)c1cccc(C(=O)N2CCC(c3nc4ccccc4o3)CC2)c1` belongs “inactive”. To `O=[N+]([O-])c1cc(C(F)(F)F)ccc1NCCc1ccncc1` belongs “inactive”; to `O=c1[nH]c(C2CCCN(Cc3ccc(-c4ccsc4)cc3)C2)nc2ccc(F)cc12` (centres undefined), 79.4 µM (active); to `CC(NC(=O)c1ccc2c(c1)CCCC2)c1ccccc1` (centres undefined), “inactive”. To `COc1ccc(NC(=O)c2cc3c(N(C)Cc4ccccc4)nc(C)cn3n2)cc1F` belongs 17.8 µM (active); to `O=C(NC1CCN(c2cc(-c3ccc(Cl)cc3)[nH]n2)CC1)c1ccccc1F`, “inactive”; to `CC(=O)N1CCN(c2ccc3nnc(-c4ccc(C)cn4)n3n2)CC1`, “inactive”.

With `O=C1CCN(C(=O)c2ccc3ccccc3n2)CCCCCCN1`, the Potency result was “inactive”. As for `C/C=C/c1ccc(OCC(=O)N2CCN(S(=O)(=O)c3ccccc3)CC2)c(OC)c1`, the Potency entry is “inactive”. In the case of `Cc1ccc(C(=O)N2CCC3(CC2)NC(=O)N(Cc2ccc(F)cc2)C3=O)cc1` it was “inactive”; in that of `CN(CC(=O)NCc1ccc(F)cc1)C(=O)c1ccc2c(c1)nnn2C`, “inactive”; in that of `Cc1cc2oc(=O)cc(CN3CCN(S(=O)(=O)c4ccc5c(c4)OCCO5)CC3)c2cc1C(C)C`, “inactive”. Take `CN(C)C(=O)c1cccc(NCC(=O)NC(=O)NCc2ccccc2)c1`: the Potency entry is “inactive”. As to `Cc1cccnc1NC(=O)C1c2ccccc2C(=O)N(C2CCCC2)C12CCCC2` (centres undefined), the Potency is 15.8 µM (active). To `COc1cccc(C(=O)N2CCC(C(NC(=O)c3ccccc3C)C(=O)NCC(C)C)CC2)c1` (centres undefined) belongs “inactive”. To `O=C(c1cccc(Br)c1)N1CCN(C2=NS(=O)(=O)c3ccccc32)CC1` belongs “inactive”. To `COc1ccc(CNc2nc(-c3ccc(Cl)cc3)nn2S(=O)(=O)c2ccc(C)cc2)cc1` belongs “inactive”. As for `NC(=O)c1ccc(OC2CCN(C(=O)c3ccc(F)cc3)CC2)nc1`, the Potency entry is “inactive”. In the case of `COc1cccc(CN2Cc3nc(-c4cc(F)cc(F)c4)ccc3OCC2=O)c1` it was “inactive”; in that of `CC(=O)Nc1cccc(-c2n[nH]c3c2CC(=O)N(Cc2ccccc2F)C3)c1`, “inactive”; in that of `COc1ccc(-c2[nH]nc3ncc(-c4cn[nH]c4)nc23)cc1F`, “inactive”. To `COc1ccc(NC(=O)O[C@@H]2CO[C@H]3[C@@H]2OC[C@@H]3NC(=O)NC2CCCCC2)cc1` belongs “inactive”. In the case of `Cc1cc(C)cc(C(=O)NC2CCN(c3cnn(C)c(=O)c3)CC2)c1` it was “inactive”. For `O=C(c1ccco1)N1Cc2[nH]cnc2C[C@H]1c1nc(-c2ccncc2)no1`, the Potency entry is “inactive”. To `COc1ccc(OC2CN(CC3CCCCC3)C2)cc1` belongs “inactive”. As to `O=C(Nc1ccccc1)O[C@@H]1CO[C@H]2[C@@H]1OC[C@@H]2NS(=O)(=O)c1cccc2cccnc12`, the Potency result was “inactive”.

For the molecule `O=C(NC/C(=N/NC(=O)c1cccnc1)c1ccccc1)c1ccccc1`, the Potency entry is “inactive”. Consider `CC(C)CN[C@H]1[C@H](O)[C@H](O)C[C@@H]1c1ccc(N2CCOCC2)nc1`, for which the Potency was 35.5 µM (active). To `Cc1noc(-c2ccc(OC3CN(C(=O)c4ccco4)C3)cc2)n1` belongs “inactive”; to `CC1CCC2(CC1)NC(=O)N(CC(=O)NCc1ccco1)C2=O` (centres undefined), “inactive”; to `O=C(O)C/C(=C/c1cccc(Cl)c1)c1nc2ccccc2o1`, “inactive”. In the case of `COc1ccc(CNC(=O)N[C@@H]2CN(c3ccncn3)C[C@H]2CN(C)C)cc1` it was “inactive”; in that of `C=C(Br)CN1CCCC1`, “inactive”.

As for `O=C1CCC(C(=O)NCc2ccc(-c3cnc4c(Oc5ccccc5)nccn34)cc2)N1` (centres undefined), the Potency is 35.5 µM (active). Turning to `CSc1ccccc1N=Cc1ccc(Cl)c(Cl)c1`, the Potency entry was “inactive”. In the case of `Cc1ccncc1C(=O)N1CCC(Cn2c(C)cnc2-c2cccnc2)CC1` it was “inactive”; in that of `O=C(c1ccccc1)c1ccc(C(=O)N2CCN(c3ccccc3)CC2)cc1`, “inactive”; in that of `COc1ccc(OC)c(NC(=O)COc2c(C)cc(C)cc2C)c1`, “inactive”. To `COc1ccccc1OCCNC(=O)c1cn2ccnc(-c3ccc(C)cc3)c2n1` belongs 28.2 µM (active); to `O=C(NCC1Cn2cccc2C(=O)N1Cc1ccccc1)c1ccc(F)cc1` (centres undefined), “inactive”; to `COc1ccc(C(C)=O)cc1CN1CCN(C/C=C/c2ccccc2)CC1`, “inactive”. Turning to `Cn1cccc1CN1CCn2c(nn(-c3cccc(Cl)c3)c2=O)C1`, the Potency was 63.1 µM (active). In the case of `Cc1ccc2nc(C3CCCN(Cc4ccc(C#N)cc4)C3)[nH]c(=O)c2c1` (centres undefined) it was “inactive”; in that of `Cc1cnc(CC2CCN(C(=O)c3cccc4[nH]ccc34)CC2)n1CC1CC1`, 22.4 µM (active). In the case of `Cc1ccccc1C(=O)NCc1c[nH]c2ncccc12` it was “inactive”. In the case of `CCCn1nc(C(=O)OCc2nc(N)nc(Nc3ccccc3C)n2)c2ccccc2c1=O`, the Potency entry is “inactive”. To `COc1ccc(C(=O)N[C@H](C(=O)NCc2ccccc2)C(C)C)cc1` belongs “inactive”; to `COc1ccccc1CN1CCC(N2CCN(c3ccccc3OC)CC2)CC1`, “inactive”; to `CC(C)(C)c1ccnc(N[C@H]2CO[C@H]3[C@@H]2OC[C@H]3OC(=O)Nc2cccc(C(F)(F)F)c2)n1`, “inactive”.

Regarding `COc1ccc(-c2nc(CN3CCCC3c3nnc4ccccn34)co2)cc1` (centres undefined), the Potency entry is “inactive”. In the case of `CNC(=O)CCN(C)c1nccc(-c2ccc(C)nc2C)n1` it was 25.1 µM (active). To `Cc1nn(CC(=O)NC(C)(C)C)c(C)c1S(=O)(=O)N1CCCC(C(=O)N2CCC(C)CC2)C1` (centres undefined) belongs “inactive”; to `O=C(NCc1ccnc2[nH]ccc12)c1ccc(F)cc1`, 35.5 µM (active).
